From ChEMBL document CHEMBL1961873, “Compounds: GSK PKIS; Assays: Nanosyn kinase panel” (2012)

Tests used:
[1] = target: Sphingosine kinase 1 (Homo sapiens) (UniProt Q9NYA1); settings: at 1 µM;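 note: mean SPHK1 inhibition value reported from the GSK PKIS kinase panel screen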
[2] = target: T1, Sphingosine kinase 2 (Homo sapiens) (UniProt Q9NRA0); settings: at 0.1 µM
T1 sequence (whole entry): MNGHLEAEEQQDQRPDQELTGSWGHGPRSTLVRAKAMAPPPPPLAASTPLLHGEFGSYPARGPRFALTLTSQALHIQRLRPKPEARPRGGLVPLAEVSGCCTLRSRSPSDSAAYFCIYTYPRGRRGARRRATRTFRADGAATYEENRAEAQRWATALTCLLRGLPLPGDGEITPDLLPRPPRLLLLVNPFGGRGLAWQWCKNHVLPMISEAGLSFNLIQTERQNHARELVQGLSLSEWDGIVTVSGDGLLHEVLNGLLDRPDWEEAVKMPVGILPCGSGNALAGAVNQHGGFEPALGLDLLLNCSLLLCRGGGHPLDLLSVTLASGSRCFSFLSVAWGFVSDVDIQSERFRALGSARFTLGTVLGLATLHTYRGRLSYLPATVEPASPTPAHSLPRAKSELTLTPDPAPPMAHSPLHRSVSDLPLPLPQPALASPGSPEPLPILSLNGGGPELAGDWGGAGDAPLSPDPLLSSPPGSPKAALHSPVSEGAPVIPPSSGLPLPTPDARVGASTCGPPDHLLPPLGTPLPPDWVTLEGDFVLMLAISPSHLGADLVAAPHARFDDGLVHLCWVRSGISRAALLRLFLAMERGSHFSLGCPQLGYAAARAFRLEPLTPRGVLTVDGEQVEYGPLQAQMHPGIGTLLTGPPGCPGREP

[3] = target: T1, Sphingosine kinase 2 (Homo sapiens); settings: at 1 µM
[4] = target: Casein kinase II subunit alpha (Homo sapiens) (UniProt P68400); settings: at 0.1 µM
[5] = target: Casein kinase II subunit alpha (Homo sapiens) (UniProt P68400); settings: at 1 µM
[6] = target: T2, Inhibitor of nuclear factor kappa-B kinase subunit alpha (Homo sapiens) (UniProt O15111); settings: at 0.1 µM
T2 sequence (whole entry): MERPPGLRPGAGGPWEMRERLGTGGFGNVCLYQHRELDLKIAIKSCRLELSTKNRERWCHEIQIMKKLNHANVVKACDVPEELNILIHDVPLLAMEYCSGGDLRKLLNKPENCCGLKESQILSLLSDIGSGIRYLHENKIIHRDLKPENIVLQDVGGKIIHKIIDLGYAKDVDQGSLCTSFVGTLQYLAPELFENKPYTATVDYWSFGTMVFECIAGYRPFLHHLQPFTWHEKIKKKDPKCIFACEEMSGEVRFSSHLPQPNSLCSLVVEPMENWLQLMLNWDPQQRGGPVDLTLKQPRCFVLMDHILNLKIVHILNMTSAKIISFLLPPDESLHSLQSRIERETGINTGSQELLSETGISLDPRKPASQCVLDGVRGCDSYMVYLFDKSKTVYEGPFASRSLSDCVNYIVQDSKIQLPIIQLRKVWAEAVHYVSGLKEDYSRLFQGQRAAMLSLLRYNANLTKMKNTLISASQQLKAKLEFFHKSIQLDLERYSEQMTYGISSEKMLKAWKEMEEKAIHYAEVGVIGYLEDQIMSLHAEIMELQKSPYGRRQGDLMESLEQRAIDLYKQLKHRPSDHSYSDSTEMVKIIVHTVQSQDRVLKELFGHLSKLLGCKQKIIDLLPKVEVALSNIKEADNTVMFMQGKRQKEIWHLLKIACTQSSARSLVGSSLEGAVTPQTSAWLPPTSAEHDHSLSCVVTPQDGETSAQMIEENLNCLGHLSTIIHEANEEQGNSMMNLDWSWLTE

[7] = target: T2, Inhibitor of nuclear factor kappa-B kinase subunit alpha (Homo sapiens); settings: at 1 µM
[8] = target: T3, Inhibitor of nuclear factor kappa-B kinase subunit beta (Homo sapiens) (UniProt O14920); settings: at 0.1 µM
T3 sequence (whole entry): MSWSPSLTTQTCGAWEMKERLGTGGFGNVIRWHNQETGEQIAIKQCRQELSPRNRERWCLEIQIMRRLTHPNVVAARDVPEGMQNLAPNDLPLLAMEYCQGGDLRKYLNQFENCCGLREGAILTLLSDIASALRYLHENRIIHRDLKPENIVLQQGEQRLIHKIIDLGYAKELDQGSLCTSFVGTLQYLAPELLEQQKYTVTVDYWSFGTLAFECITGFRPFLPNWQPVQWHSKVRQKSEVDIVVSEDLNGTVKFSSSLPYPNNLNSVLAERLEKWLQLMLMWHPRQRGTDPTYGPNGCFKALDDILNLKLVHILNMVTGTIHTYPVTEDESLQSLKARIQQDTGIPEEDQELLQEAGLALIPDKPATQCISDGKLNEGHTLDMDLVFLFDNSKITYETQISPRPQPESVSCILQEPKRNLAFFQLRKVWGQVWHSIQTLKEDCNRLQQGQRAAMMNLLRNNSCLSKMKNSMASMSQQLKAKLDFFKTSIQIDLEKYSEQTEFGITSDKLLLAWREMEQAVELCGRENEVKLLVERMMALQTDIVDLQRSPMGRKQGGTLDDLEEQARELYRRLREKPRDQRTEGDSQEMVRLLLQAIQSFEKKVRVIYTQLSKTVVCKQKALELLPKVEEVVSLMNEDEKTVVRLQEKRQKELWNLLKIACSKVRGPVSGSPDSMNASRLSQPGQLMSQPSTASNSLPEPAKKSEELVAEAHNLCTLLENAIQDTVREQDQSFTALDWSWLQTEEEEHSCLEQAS

[9] = target: T3, Inhibitor of nuclear factor kappa-B kinase subunit beta (Homo sapiens); settings: at 1 µM
[10] = target: T4, Inhibitor of nuclear factor kappa-B kinase subunit epsilon (Homo sapiens) (UniProt Q14164); settings: at 0.1 µM
T4 sequence (whole entry): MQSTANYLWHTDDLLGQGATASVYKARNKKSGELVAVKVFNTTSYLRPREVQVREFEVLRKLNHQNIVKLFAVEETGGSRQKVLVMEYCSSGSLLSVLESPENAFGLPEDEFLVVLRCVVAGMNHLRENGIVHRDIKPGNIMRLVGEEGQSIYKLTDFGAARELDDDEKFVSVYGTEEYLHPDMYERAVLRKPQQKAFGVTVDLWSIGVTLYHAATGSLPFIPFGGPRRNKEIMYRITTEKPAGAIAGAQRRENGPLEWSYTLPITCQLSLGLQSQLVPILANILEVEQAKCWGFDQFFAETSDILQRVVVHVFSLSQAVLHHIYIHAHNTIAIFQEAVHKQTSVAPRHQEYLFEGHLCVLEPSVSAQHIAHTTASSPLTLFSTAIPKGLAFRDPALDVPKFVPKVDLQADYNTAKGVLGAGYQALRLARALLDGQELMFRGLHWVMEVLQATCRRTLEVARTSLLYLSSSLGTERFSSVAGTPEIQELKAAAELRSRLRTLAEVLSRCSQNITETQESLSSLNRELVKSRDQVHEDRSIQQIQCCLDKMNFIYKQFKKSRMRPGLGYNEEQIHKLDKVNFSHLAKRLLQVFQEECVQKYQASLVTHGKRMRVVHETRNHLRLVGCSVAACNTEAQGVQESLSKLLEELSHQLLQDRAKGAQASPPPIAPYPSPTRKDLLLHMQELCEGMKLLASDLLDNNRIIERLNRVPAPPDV

[11] = target: T4, Inhibitor of nuclear factor kappa-B kinase subunit epsilon (Homo sapiens); settings: at 1 µM
[12] = target: T5, Serine/threonine-protein kinase Nek1 (Homo sapiens) (UniProt Q96PY6); settings: at 0.1 µM
T5 sequence (whole entry): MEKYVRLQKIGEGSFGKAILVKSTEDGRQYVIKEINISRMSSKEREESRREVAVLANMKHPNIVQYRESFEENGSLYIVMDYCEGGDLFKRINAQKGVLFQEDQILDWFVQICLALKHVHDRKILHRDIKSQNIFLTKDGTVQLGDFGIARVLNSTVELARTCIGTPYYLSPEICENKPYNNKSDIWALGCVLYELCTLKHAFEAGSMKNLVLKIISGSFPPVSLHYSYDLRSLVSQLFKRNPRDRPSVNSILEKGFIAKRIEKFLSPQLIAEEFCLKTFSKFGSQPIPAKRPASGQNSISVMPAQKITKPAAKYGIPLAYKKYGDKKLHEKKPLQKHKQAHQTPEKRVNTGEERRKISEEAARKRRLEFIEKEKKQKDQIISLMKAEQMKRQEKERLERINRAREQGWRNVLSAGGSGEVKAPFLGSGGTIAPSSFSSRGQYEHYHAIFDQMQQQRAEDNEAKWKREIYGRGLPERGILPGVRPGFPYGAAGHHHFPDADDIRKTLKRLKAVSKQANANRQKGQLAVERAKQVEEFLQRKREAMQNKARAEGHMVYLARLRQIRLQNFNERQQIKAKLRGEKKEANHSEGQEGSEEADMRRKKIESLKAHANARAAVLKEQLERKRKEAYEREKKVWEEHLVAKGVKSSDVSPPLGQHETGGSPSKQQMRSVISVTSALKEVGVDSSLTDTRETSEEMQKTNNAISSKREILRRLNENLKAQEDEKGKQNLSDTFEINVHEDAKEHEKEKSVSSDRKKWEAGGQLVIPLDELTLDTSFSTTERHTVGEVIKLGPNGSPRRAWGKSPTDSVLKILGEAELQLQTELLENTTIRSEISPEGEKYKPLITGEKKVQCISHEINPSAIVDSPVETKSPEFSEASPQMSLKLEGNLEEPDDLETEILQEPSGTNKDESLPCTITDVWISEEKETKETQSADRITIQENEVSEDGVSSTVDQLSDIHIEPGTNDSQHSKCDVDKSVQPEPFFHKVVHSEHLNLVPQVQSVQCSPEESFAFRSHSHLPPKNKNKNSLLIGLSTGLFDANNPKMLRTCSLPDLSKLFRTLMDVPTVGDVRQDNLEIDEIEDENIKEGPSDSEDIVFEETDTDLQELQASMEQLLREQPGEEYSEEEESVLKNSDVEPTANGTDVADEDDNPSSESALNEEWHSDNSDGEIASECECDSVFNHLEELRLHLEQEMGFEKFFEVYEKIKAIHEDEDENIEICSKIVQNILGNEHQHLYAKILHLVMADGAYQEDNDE

[13] = target: T5, Serine/threonine-protein kinase Nek1 (Homo sapiens); settings: at 1 µM
[14] = target: T6, Serine/threonine-protein kinase Nek2 (Homo sapiens) (UniProt P51955); settings: at 0.1 µM
T6 sequence (whole entry): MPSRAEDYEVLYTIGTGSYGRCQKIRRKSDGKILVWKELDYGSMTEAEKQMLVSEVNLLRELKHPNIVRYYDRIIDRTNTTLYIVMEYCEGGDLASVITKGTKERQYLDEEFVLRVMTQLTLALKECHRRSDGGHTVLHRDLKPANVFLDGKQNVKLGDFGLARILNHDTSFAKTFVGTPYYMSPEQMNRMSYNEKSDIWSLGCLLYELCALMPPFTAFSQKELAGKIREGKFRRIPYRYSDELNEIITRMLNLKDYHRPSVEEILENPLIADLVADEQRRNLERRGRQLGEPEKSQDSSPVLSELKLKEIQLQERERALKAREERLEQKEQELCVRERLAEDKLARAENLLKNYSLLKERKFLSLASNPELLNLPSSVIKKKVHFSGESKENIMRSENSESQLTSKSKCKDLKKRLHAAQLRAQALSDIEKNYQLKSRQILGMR

[15] = target: T6, Serine/threonine-protein kinase Nek2 (Homo sapiens); settings: at 1 µM
[16] = target: Serine/threonine-protein kinase Nek6 (Homo sapiens) (UniProt Q9HC98); settings: at 0.1 µM
[17] = target: Serine/threonine-protein kinase Nek6 (Homo sapiens) (UniProt Q9HC98); settings: at 1 µM
[18] = target: Serine/threonine-protein kinase Nek7 (Homo sapiens) (UniProt Q8TDX7); settings: at 0.1 µM
[19] = target: Serine/threonine-protein kinase Nek7 (Homo sapiens) (UniProt Q8TDX7); settings: at 1 µM
[20] = target: T7, Serine/threonine-protein kinase Nek9 (Homo sapiens) (UniProt Q8TD19); settings: at 0.1 µM;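 note: reported value is the mean percent inhibition of NEK9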
T7 sequence (whole entry): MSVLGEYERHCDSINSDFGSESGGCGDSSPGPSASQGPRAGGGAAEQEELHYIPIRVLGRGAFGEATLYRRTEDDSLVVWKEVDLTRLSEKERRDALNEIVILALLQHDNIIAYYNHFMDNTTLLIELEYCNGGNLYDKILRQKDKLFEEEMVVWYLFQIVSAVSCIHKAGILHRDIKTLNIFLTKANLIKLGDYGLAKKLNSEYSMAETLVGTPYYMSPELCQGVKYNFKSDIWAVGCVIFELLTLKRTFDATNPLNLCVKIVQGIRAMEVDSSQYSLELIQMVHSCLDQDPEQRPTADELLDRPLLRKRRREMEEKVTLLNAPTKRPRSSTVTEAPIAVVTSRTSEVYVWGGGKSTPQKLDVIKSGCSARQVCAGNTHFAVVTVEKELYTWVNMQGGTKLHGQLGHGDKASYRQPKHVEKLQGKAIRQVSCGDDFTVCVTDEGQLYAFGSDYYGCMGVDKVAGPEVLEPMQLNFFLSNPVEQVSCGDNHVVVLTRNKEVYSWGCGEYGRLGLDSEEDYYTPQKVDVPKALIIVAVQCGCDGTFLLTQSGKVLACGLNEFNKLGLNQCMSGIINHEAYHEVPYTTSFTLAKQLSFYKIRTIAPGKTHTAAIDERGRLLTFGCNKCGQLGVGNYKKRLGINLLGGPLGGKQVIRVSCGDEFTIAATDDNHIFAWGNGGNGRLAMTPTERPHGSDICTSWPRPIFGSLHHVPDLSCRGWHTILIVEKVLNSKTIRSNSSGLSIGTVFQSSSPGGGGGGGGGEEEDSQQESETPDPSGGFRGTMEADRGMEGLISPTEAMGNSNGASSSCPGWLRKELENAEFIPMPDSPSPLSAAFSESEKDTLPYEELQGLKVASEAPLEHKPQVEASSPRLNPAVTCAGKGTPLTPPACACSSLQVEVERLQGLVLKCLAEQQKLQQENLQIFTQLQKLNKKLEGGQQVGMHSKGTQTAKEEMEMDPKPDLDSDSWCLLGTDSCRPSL

Serine/threonine-protein kinase Nek7 (Homo sapiens), sequence (Q8TDX7 whole entry, looked up): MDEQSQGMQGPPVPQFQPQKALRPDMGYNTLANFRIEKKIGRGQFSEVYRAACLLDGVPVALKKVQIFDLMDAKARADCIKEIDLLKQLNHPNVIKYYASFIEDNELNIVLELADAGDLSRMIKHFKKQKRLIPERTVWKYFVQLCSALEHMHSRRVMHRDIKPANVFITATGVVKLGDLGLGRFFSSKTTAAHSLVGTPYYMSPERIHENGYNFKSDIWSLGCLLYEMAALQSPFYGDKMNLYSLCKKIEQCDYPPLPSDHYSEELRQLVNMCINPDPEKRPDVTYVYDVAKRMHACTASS
Serine/threonine-protein kinase Nek6 (Homo sapiens), sequence (Q9HC98 whole entry): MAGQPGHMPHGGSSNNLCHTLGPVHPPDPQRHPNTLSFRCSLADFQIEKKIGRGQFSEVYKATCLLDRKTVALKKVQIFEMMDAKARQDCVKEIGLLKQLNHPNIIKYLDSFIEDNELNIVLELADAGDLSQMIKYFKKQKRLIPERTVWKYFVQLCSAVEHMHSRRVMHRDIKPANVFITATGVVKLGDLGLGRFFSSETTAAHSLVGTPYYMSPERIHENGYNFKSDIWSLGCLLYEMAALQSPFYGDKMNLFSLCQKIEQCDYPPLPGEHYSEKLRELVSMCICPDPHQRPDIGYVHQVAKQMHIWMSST
Casein kinase II subunit alpha (Homo sapiens), sequence (P68400 whole entry, looked up): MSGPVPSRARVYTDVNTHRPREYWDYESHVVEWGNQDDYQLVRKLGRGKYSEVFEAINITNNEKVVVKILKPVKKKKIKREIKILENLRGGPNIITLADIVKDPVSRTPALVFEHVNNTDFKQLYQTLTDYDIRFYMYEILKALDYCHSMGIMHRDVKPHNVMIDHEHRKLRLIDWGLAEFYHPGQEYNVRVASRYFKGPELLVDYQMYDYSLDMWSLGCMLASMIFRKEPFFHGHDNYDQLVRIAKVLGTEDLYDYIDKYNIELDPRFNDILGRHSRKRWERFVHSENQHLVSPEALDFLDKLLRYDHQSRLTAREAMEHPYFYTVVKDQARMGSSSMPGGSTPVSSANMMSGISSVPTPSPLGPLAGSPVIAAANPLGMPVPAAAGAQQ
Sphingosine kinase 1 (Homo sapiens), sequence (Q9NYA1 whole entry): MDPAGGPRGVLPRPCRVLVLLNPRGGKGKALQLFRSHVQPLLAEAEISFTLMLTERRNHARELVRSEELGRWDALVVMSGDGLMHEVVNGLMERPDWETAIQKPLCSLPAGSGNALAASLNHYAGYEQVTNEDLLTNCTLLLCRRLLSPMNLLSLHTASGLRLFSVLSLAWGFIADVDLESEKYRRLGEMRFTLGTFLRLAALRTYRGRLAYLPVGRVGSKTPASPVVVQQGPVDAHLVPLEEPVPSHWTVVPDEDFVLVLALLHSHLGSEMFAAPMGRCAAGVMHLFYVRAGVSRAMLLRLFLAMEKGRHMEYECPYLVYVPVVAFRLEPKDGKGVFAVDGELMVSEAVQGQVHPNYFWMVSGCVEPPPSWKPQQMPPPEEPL

COc1cccc(Nc2nccc(-c3cnn4ncccc34)n2)c1
inhibition [1]: -2.02% | inhibition [2]: 0.58% | inhibition [3]: -1.48% | inhibition [4]: 8.12% | inhibition [5]: 40.9% | inhibition [6]: 11.6% | inhibition [7]: 53.6% | inhibition [8]: 5.19% | inhibition [9]: 27.1% | inhibition [10]: 3.06% | inhibition [11]: 18.1% | inhibition [12]: 3.3% | inhibition [13]: 18.3% | inhibition [14]: 4.5% | inhibition [15]: 5.64% | inhibition [16]: 3.79% | inhibition [17]: 1.04% | inhibition [18]: -0.48% | inhibition [19]: 4.19% | inhibition [20]: 10.7%

CC1=C(C(=O)Nc2ccc3[nH]ncc3c2)C(c2ccc(F)cc2)N=C(c2ccc(C(F)(F)F)nc2)N1 (stereo not given)
inhibition [1]: 2.01% | inhibition [2]: 0% | inhibition [3]: -2.07% | inhibition [4]: 2.45% | inhibition [5]: 2.14% | inhibition [6]: 7.64% | inhibition [7]: -0.7% | inhibition [8]: 2.1% | inhibition [9]: -0.37% | inhibition [10]: 2.04% | inhibition [11]: 3.45% | inhibition [12]: 1.75% | inhibition [13]: 1.45% | inhibition [14]: 3.41% | inhibition [15]: 2.65% | inhibition [16]: 1.87% | inhibition [17]: -0.45% | inhibition [18]: 3.08% | inhibition [19]: 2.92% | inhibition [20]: 2.7%
